We go through 4 molecules from PubChem BioAssay.

Calls of active or inactive are those of the source. Unless noted, how the calls were made is not given here.

Experiment [1] relates to Wnt5a (protein binding on small-molecule microarray). The experiment can be described thus: Wnt5a binders on small-molecule microarray, primary screen, biophysical, 635/667 nm fluorescence (AID 1142).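 Further: fluorescence read at 667 nm with signal to noise per printed feature.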 The following applies: 635 nm fluorescence, higher = more signal.
Experiment [2] in a line: cell viability in Huh7 cells, primary screen, cytotoxicity control for HCV replication inhibitor project, CellTiter-Glo luminescence, basal, 48 h (AID 1143).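 Further: Huh7 hepatoma cells carrying a hepatitis C replication reporter with no stimulus; test concentration not given here.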 The following applies: Huh7 HCV replicon, higher = more signal, called active from +8 up or from −8 down.
Experiment [3] is described as follows: P. aeruginosa biofilm formation inhibitors, primary screen, PAO1 strain, BacTiter-Glo luminescence, LB-PBS (AID 1144). The following applies: 12 h, higher = more signal.
Experiment [4] can be described thus: CREB reporter modulators without forskolin, primary screen, cell-based, PC12, CRE-LacZ reporter, unstimulated (AID 1145). Particulars: no forskolin, luminescence, 4.5 h, higher = more signal, called active from +8 up or from −8 down.
Experiment [5] is described as follows: CREB reporter modulators under forskolin, primary screen, cell-based, PC12, CRE-LacZ reporter, forskolin-stimulated (AID 1146).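 Further: PC12 cells with 6xCRE LacZ reporter stimulated by forskolin 10 µM; beta-galactosidase reporter signal reflecting CREB driven transcription.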 The following applies: luminescence, 4.5 h, higher = more signal, called active from +8 up or from −8 down.
Experiment [6] has as its target Streptavidin (Streptomyces avidinii) (UniProt P22629). The experiment can be described thus: streptavidin binders on small-molecule microarray, primary screen, artefact control for SMM compound annotation, biophysical, 635/667 nm fluorescence (AID 1147).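 Further: signal reflects streptavidin binding to arrayed compounds as a control protein.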 The following applies: streptavidin binding, higher = more signal.
A short description of experiment [7]: small-molecule binders of probe aInhba, primary screen, biochemical, small-molecule microarray, 635/667 nm fluorescence (AID 1148).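 Further: score merges 667nm spot fluorescence with signal-to-noise for antibody binding to printed compounds.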 Particulars: higher = more signal.
In experiment [8] the target is Torsin-1A (Homo sapiens) (UniProt O14656). Briefly: torsin A binders from cell lysate, primary screen, small-molecule microarray, wild-type, 635/667 nm (AID 1149). The following applies: COS7 hTOR1A-WT lysate, 635 nm fluorescence, higher = more signal.
Experiment [9] shares this target. Briefly: small-molecule binders of mutant TOR1A in lysate, primary screen, cell lysate, small-molecule microarray, COS7 lysate, 635/667 nm fluorescence (AID 1150).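 Further: score pools 667 nm emission and signal to noise measuring lysate protein binding.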 The following applies: COS7 hTOR1A mutant lysate, 635 nm fluorescence, higher = more signal.
In experiment [10] the test system is Sonic hedgehog protein (Shh). Briefly: small-molecule binders of Shh protein, primary screen, biochemical, small-molecule microarray, 635/667 nm fluorescence (AID 1151).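 Further: Shh protein binding to compounds spotted on small-molecule microarray slides; score combines spot fluorescence intensity with signal-to-noise across triplicate slides.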 Particulars: small-molecule microarray binding, 635 nm fluorescence; higher = more signal.
A short description of experiment [11]: E. coli DRC41 culture turbidity changes, primary screen, E. coli filamentation inducer project, strain DRC41, OD650, 48 h (AID 1152).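 Further: E. coli MC1000 strain DRC41 lacking acrAB efflux pump and sulA.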 Particulars: E. coli DRC41 (acrAB sulA), higher = more signal, called active from +8 up or from −8 down.
The nature of experiment [12]: small-molecule binders of probe aLefty1, primary screen, biochemical, small-molecule microarray, 635/667 nm fluorescence (AID 1153).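 Further: score merges spot fluorescence with signal-to-noise ratio from the scanned slide images.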 The following applies: higher = more signal.
Experiment [13] is described as follows: PSAC antagonists in infected red cells, primary screen, cell-based, P. falciparum Indochina, OD700, 1 h (AID 1154). Particulars: P. falciparum Indochina infected RBC osmotic lysis, higher = more signal, called active from +8 up or from −8 down.
A short description of experiment [14]: PSAC antagonists in infected red cells, primary screen, cell-based, P. falciparum Indochina, OD700, 2 h (AID 1155).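 Further: lysis reports solute entry through the parasite surface anion channel PSAC; channel blockers reduce lysis of infected cells.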 Particulars: P. falciparum Indochina infected erythrocytes, osmotic lysis OD700; higher = more signal, called active from +8 up or from −8 down.
Experiment [15] is described as follows: osmotic lysis modulators in infected erythrocytes, primary screen, PSAC antagonist project, cell-based, P. falciparum Indochina, OD700, 3 h (AID 1156). Particulars: higher = more signal, called active from +8 up or from −8 down.
Experiment [16] can be described thus: PSAC antagonists in infected red cells, primary screen, cell-based, P. falciparum Indochina, OD700, 18 h (AID 1157). The following applies: P. falciparum Indochina infected erythrocytes, osmotic lysis OD700, 18 h; higher = more signal, called active from +8 up or from −8 down.
Experiment [17] in a line: modulators of S6 phosphorylation in cells, primary screen, cell-based, A549, cytoblot, luminescence, serum-stimulated (AID 1158).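 Further: serum-stimulated A549 lung adenocarcinoma cells; signal is phosphorylated S6 detected by cytoblot immunostaining with HRP secondary.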 The following applies: A549 phospho-S6 cytoblot, 5 h, higher = more signal.
Experiment [18] deals with NADPH oxidase 2 (Homo sapiens) (UniProt P04839). Briefly: NOX2-dependent H2O2 signal modulators, primary screen, NOX inhibitor project, cell-based, HEK293-NOX2, PMA-stimulated, Amplex Red fluorescence (AID 1159). Further: test concentration not given here. The following applies: 45 min, higher = more signal, called active from +8 up or from −8 down.
In experiment [19] the target is NADPH oxidase 4 (Homo sapiens) (UniProt Q9NPH5). The experiment can be described thus: NOX4-dependent H2O2 signal modulators, primary screen, NOX inhibitor project, cell-based, HEK293-NOX4, tetracycline-induced, Amplex Red fluorescence (AID 1160). The following applies: 45 min, higher = more signal, called active from +8 up or from −8 down.
The target in experiment [20] is NADPH oxidase 5 (Homo sapiens) (UniProt Q96PH1). The experiment can be described thus: NOX5-dependent H2O2 signal modulators, primary screen, NOX inhibitor project, cell-based, HEK293-NOX5, Amplex Red fluorescence (AID 1161). The following applies: HEK293-NOX5, ionomycin, 45 min, higher = more signal.
Sequence of NADPH oxidase 5 (Homo sapiens) (Q96PH1 whole entry, looked up): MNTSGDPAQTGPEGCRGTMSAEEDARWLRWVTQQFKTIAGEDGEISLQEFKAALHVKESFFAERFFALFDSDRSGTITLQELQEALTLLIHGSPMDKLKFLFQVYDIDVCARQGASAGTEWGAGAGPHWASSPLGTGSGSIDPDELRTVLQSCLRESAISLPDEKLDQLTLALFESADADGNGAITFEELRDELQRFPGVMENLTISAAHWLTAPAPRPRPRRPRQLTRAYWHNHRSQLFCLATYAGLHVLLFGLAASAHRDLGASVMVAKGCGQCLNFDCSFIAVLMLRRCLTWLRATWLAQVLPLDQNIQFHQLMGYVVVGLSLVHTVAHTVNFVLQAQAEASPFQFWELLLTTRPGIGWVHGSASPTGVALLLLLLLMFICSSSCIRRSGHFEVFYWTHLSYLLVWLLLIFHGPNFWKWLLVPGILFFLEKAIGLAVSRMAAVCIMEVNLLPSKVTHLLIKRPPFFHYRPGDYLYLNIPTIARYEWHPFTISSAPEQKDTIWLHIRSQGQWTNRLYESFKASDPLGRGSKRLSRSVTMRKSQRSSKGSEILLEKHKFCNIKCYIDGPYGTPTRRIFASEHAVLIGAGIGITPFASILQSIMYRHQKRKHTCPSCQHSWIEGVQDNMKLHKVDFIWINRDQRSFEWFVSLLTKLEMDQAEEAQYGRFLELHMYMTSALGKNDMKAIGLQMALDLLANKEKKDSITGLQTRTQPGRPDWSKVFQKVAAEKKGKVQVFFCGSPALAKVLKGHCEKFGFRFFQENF

Sequence of Streptavidin (Streptomyces avidinii) (P22629 whole entry, looked up): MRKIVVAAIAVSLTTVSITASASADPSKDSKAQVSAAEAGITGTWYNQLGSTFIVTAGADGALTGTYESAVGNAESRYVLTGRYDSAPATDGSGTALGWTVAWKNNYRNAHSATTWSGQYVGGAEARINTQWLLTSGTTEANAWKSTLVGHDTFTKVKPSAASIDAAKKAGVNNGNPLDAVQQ
Sequence of NADPH oxidase 4 (Homo sapiens) (Q9NPH5 whole entry, looked up): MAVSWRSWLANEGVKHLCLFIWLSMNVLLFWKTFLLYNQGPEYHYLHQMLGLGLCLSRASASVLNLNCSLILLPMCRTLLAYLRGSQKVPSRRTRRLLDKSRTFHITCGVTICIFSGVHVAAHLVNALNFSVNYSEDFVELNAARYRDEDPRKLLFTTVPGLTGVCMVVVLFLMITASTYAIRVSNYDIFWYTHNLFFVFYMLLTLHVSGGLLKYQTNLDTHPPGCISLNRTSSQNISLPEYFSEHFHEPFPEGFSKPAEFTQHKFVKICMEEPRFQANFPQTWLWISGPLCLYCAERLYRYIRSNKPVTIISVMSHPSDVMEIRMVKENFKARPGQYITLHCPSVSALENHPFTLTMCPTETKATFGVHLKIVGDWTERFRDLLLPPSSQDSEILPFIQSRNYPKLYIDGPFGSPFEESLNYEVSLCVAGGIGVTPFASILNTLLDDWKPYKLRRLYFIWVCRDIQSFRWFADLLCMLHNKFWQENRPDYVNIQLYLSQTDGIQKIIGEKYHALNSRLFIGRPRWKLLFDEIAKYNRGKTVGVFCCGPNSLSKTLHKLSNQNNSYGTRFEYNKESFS
Sequence of NADPH oxidase 2 (Homo sapiens) (P04839 whole entry, looked up): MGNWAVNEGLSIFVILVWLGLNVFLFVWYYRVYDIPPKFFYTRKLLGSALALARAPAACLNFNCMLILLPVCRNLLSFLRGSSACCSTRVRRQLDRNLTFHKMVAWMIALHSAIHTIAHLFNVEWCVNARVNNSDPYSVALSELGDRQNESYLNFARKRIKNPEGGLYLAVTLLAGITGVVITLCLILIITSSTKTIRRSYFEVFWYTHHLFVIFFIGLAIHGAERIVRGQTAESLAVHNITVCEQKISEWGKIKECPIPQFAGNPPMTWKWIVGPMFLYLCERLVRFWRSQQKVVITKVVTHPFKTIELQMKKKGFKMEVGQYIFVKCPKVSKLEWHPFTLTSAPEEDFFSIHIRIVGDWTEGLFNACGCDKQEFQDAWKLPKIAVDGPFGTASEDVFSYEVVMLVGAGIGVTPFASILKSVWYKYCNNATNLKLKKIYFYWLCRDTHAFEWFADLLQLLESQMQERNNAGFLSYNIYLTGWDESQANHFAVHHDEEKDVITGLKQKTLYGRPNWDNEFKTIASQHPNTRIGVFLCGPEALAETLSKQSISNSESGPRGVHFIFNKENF
Sequence of Torsin-1A (Homo sapiens) (O14656 whole entry, looked up): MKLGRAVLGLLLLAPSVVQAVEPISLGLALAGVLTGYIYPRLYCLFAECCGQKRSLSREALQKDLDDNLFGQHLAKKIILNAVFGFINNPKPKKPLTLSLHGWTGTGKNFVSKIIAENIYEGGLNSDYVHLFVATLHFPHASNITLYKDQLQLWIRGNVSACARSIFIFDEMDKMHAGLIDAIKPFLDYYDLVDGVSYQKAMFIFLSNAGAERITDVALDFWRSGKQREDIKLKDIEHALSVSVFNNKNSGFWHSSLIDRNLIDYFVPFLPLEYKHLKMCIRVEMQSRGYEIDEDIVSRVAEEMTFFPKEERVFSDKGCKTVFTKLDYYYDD

For `C=C[C@@H](OC)[C@H](OC(=O)Nc1ccc(SC)cc1)c1ccc(OCCO)cc1`, the composite z-score in experiment [1] is 0.502; in experiment [6] it was 0.22; in experiment [7], -0.071; in [8], 0.615; in experiment [9], 0.8; in experiment [10], 1.2. This molecule came in with a composite z-score in [12] of 0.137. The z-score is -2.53 (inactive) in experiment [2]; -0.918 (inactive) in experiment [3]; 9.77 (active) in experiment [4]; 0.136 (inactive) in experiment [5]; -3.28 (inactive) in experiment [11]; 26.7 (active) in experiment [13]. Moreover, the z-score in [14] was 16.4 (active); in experiment [15], 2.11 (inactive); in [16] it was 1.78 (inactive); in [17], 0.285; in experiment [18], 0.403 (inactive); in experiment [19] it was 0.357 (inactive). This molecule gave a z-score in experiment [20] of 0.00434.
For `CCOC(=O)C1=C[C@@H](C(C)(C)C)N(S(=O)(=O)c2ccc(C)cc2)[C@H]1c1ccccc1`, the composite z-score came out at 0.251 in experiment [1]; 1.29 in [6]; 0.27 in experiment [7]; 0.0214 in experiment [8]; 0.611 in experiment [9]; 0.871 in experiment [10]. In addition, the composite z-score in [12] is 0.407. The z-score in [2] is -4.44 (inactive); in experiment [3], 1.43 (inactive); in experiment [4] it was 0.696 (inactive); in experiment [5], -0.276 (inactive); in experiment [11], -0.492 (inactive); in [13], -0.132 (inactive). The z-score was 0.457 (inactive) in experiment [14]; -0.803 (inactive) in experiment [15]; -0.0282 (inactive) in experiment [16]; -0.667 in experiment [17]; -0.707 (inactive) in experiment [18]; -0.655 (inactive) in experiment [19]. In [20], the z-score is -0.083.
In the case of `COC(=O)C(CC#Cc1ccc2c(c1)[C@]1(C(=O)N2)[C@H](c2ccc(O)cc2)N2[C@H](c3ccccc3)[C@H](c3ccccc3)OC(=O)[C@H]2[C@@H]1C(=O)N1CCCCCCC1)C(=O)OC`, the composite z-score was determined as 0.851 in [1]; 1.26 in experiment [6]; 1.36 in experiment [7]; 0.78 in [8]; 0.592 in experiment [9]; 0.777 in experiment [10]. The same molecule registered a composite z-score in [12] of 1.69. In addition, the z-score in experiment [2] is -3.72 (inactive); in experiment [3], -1.77 (inactive); in [4] it was -0.0515 (inactive); in experiment [5], -0.507 (inactive); in [11], 1.11 (inactive); in experiment [13], 0.53 (inactive). Further, the z-score is -1.11 (inactive) in experiment [14]; -0.677 (inactive) in experiment [15]; -2.43 (inactive) in experiment [16]; 3.01 in [17]; 0.953 (inactive) in experiment [18]; 0.181 (inactive) in experiment [19]. The z-score in experiment [20] came out at 1.63.
In the case of `O=C(NCCN1CCOCC1)[C@@H]1c2ccccc2C(=O)N(Cc2ccccc2)[C@H]1c1ccc(CO)cc1`, the composite z-score was -0.817 in experiment [1]; 1.49 in [6]; -0.0719 in [7]; -1.46 in experiment [8]; -0.21 in [9]; -1.67 in experiment [10]. Besides, the composite z-score in experiment [12] is -0.101. Further, the z-score in experiment [2] is -1.62 (inactive); in experiment [3] it was -0.996 (inactive); in [4], 0.145 (inactive); in experiment [5] it was -0.674 (inactive); in [11] it was 0.347 (inactive); in experiment [13] it was 1.23 (inactive). For the same molecule, the z-score in experiment [14] was -0.222 (inactive); in experiment [15], 0.766 (inactive); in experiment [16] it was -0.0161 (inactive); in [17], -0.214; in experiment [18] it was -1.71 (inactive); in experiment [19], -0.652 (inactive). The molecule further displayed a z-score in [20] of -2.89.
